High-throughput results from PubChem.
In the library only some 7.3% were active in any assay of this set; here they are far more common.
SMN2 splice enh: enhancers of SMN2 splice variant expression. HEK293 SMN2-luciferase splicing reporter, luminescence, 30-36 h. Potency, µM (top dose mostly 46.1 µM), without a hit: top-dose activity change, positive = activation, hits mostly activators. 210,000 compounds, 2.8% hits. AID 1458; note: % of control where 0% means no effect; nearly all actives have a fitted effect of over 55% in size
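qHTS luciferase splicing reporter: luminescence rises when SMN2 exon 7 is included in transfected HEK293 cells. Compound exposure lasted 30-36 h at 37C, with 4.5 mM final sodium butyrate as control, followed by a ONE-Glo read.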
ELG1 genotoxic: genotoxicity induction in ELG1-luciferase HEK293T cells; HEK293T ELG1-luciferase reporter, luminescence, 16 h; Potency, µM (highest dose often 46 µM), without a hit: at the top dose activity change, positive = activation, actives largely listed as activators; 330,000 compounds, 1.3% hits; note: % of control where 0% means no effect; nearly all actives have a fitted effect of over 60% in size
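Genotoxicity was scored as increased ELG1-luciferase reporter signal, measured by ONE-Glo luminescence (30 min, room temperature). Compound or vehicle exposure of the HEK293T reporter cells lasted 16 hr at 37°C.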
Rab9 prom act: Rab9 promoter activation. Huh7 Rab9 promoter-luciferase reporter, luminescence, 24 h. Potency, µM (highest dose often 9.22 µM), for the others: top-dose activation, negative = inhibition, actives largely listed as activators. 320,000 compounds, 2.8% hits; note: % of control where 0% means no effect; nearly all actives have a fitted effect of over 60% in size
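Steps: seed 1500 Huh7 Rab9-luc cells per well, rest 2 h at 37 °C; add compound in DMSO; incubate 24 h; add luciferase reagent, 10 min ambient; read luminescence.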
NPC1 prom act: NPC1 promoter activation; Huh7 NPC1 promoter luciferase reporter, 24 h; Potency, µM (doses to about 9.22 µM), for inactives: at the top dose activation, most hits filed as activators; 320,000 compounds, 2.4% hits; AID 485313; note: % of control where 0% means no effect; nearly all actives have a fitted effect of over 60% in size
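Stable NPC1-promoter luciferase Huh7 line; cpd (DMSO) 24 h, 37 °C, 5% CO2; Amplite luciferase reagent 10 min RT; luminescence readout. qHTS format.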
FLuc counter: firefly luciferase modulation, counter-screen for miR-21 project. 360,000 compounds, 6.9% hits. P08659. Potency, µM (highest dose often 57.5 µM), without a hit: at the highest dose activity change, negative = inhibition, actives largely listed as inhibitors. purified FLuc, Km substrates, luminescence inhibition. AID 588342;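 note: plate controls were vehicle for no effect and reference inhibitor for full effect; nearly all actives have a fitted effect of over 55% in size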
Target sequence (P08659 whole entry, looked up): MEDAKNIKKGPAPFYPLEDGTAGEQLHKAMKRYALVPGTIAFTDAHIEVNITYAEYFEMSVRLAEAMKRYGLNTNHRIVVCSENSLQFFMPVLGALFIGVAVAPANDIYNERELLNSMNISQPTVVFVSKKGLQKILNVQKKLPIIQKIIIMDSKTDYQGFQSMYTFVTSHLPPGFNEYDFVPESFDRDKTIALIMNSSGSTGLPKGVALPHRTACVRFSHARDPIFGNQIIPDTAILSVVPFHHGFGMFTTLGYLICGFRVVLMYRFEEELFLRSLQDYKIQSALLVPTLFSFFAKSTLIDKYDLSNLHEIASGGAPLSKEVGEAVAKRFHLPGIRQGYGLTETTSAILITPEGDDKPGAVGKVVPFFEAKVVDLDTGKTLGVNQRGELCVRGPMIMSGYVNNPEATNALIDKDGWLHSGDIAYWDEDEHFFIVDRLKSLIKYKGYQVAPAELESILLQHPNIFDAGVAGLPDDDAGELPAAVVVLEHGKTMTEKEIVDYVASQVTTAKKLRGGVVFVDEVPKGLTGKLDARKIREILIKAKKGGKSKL
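Purified P. pyralis luciferase (10nM final) with 10uM D-luciferin and 10uM ATP (Km levels) in 50mM Tris acetate pH 7.5, 10mM Mg acetate, 0.01% Tween-20, 0.05% BSA; qHTS 6-point titration, ~60 µM downward; luminescence read.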
p53 reactivation: mutant p53 re-activation in reporter cells | H1299 p53-A138V BP100-luciferase reporter, luminescence, 24 h | Potency, µM (titrated, usually from 92.2 µM), inactives show top-dose activity change, positive = activation, usual class: activators | 320,000 compounds, 0.063% hits | AID 504706; note: % of control where 0% means no effect; nearly all actives have a fitted effect of over 45% in size
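p53-null H1299 cells stably carrying temperature-sensitive p53-A138V and a BP100-luciferase reporter were pinned with compounds (4-point, 1:5 series) and held 24 hrs at 37 deg C. Luminescence was read 10 min after detection reagent.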
Active calls of the source: *; [ ] = dose if it differs, or a comment. Calls come from the whole dose curve; as a rule, active = well fitted curve in the direction sought with a large enough effect; inconclusive = small, poorly fitted or top-dose-only effect, or another doubt; inactive = no such curve, though single readings can be large; an effect the other way counts as inactive or inconclusive. Potency is the fitted concentration of half-maximal effect.

What do the screens show for `Cc1ccc(C(=O)NCC(=O)Nc2ccc3c(c2)CCC3)cc1`?
ELG1 genotoxic: inconclusive; p53 reactivation: 21%

Results for c1cncc(-c2nc(-c3ccc4c(c3)OCCO4)cs2)c1 ?
ELG1 genotoxic: inconclusive; Rab9 prom act: 0.56µM*; NPC1 prom act: 0.89µM*; FLuc counter: 1.7µM*; p53 reactivation: inconclusive

What do the screens show for `Cc1cccc(NC(=O)CSc2nnc3[nH]c(=O)cc(C)n23)c1C`?
FLuc counter: 1%

How did CC(C)(C)C(=O)CSc1nc2ncc(Br)cc2[nH]1 do in these assays?
ELG1 genotoxic: 0%; Rab9 prom act: 0%; NPC1 prom act: 3%; FLuc counter: 19µM*; p53 reactivation: inconclusive

How did COC(=O)N1C2CC3(C)CC(=O)CC1(C)C3c1ccccc12 (stereo unspecified) do in these assays?
SMN2 splice enh: 4%[9.22 µM]

Results for CN(C)/C=C(\C#N)C(=O)Nc1ccc(F)cc1 ?
SMN2 splice enh: 1%; ELG1 genotoxic: inconclusive; Rab9 prom act: inconclusive; NPC1 prom act: 28%; FLuc counter: inconclusive; p53 reactivation: 4%

How did COc1ccc(CNCc2c(C(=O)O)n(Cc3ccc(F)cc3)c3cc(C)ccc23)cc1OC do in these assays?
FLuc counter: 2%

What do the screens show for `C/C=C(\C)C(=O)N1CC2(CC(c3cccc(NC(=O)COc4ccc(Cl)cc4)c3)=NO2)C[C@@H]1C(N)=O` (stereo partly specified)?
ELG1 genotoxic: 0%; Rab9 prom act: -7%; NPC1 prom act: -7%; FLuc counter: 15µM*; p53 reactivation: 4%

Results for COCC(=O)N1c2nc(-c3ccco3)nn2C2(CCCCC2)[C@@H]2CCCC[C@@H]21 ?
FLuc counter: -6%

How did CC(/C=C/c1ccccc1)=N\Nc1ccccc1[N+](=O)[O-] do in these assays?
SMN2 splice enh: 19%; ELG1 genotoxic: 14%; Rab9 prom act: inconclusive; NPC1 prom act: 4µM*; FLuc counter: 7.6µM*; p53 reactivation: 12%

Results for C#CCSc1nnc(-c2ccc(C)cc2)o1 ?
SMN2 splice enh: 13µM*; ELG1 genotoxic: 23µM*; Rab9 prom act: 2.2µM*; NPC1 prom act: 3.5µM*; FLuc counter: 7.6µM*; p53 reactivation: inconclusive

How did COc1cccc(-c2ccc(SCc3ccccn3)nn2)c1 do in these assays?
SMN2 splice enh: 11µM*; ELG1 genotoxic: inconclusive; Rab9 prom act: 2.8µM*; NPC1 prom act: 3.5µM*; FLuc counter: 11µM*; p53 reactivation: 2%

How did Nc1nc(NC(=O)c2ccccc2)nn1-c1ccccc1 do in these assays?
SMN2 splice enh: inconclusive; ELG1 genotoxic: inconclusive; Rab9 prom act: 28%; NPC1 prom act: 23%; FLuc counter: inconclusive; p53 reactivation: inconclusive

How did O=C(NCc1ccc(F)cc1)c1noc2c1CCCCC2 do in these assays?
SMN2 splice enh: -5%; ELG1 genotoxic: 0%; Rab9 prom act: 4%; NPC1 prom act: 1%; FLuc counter: -12%; p53 reactivation: 21%

What do the screens show for `Cc1cccc(N2CCN(C(=O)C3CCN(S(=O)(=O)c4c(C)noc4/C=C/c4ccccc4F)CC3)CC2C)c1` (stereo unspecified)?
FLuc counter: 4%

What do the screens show for `S=C(Nc1ccccc1Cl)N1CCOCC1`?
SMN2 splice enh: -11%; ELG1 genotoxic: 1%; Rab9 prom act: -2%; NPC1 prom act: -2%; FLuc counter: 2%; p53 reactivation: -2%
